# According to ChEMBL document CHEMBL1201862, “PubChem BioAssay data set” (2004):
# Among all 340,000 compounds or so, about 12,000 (3.5%) were called active. Inconclusive results (about 18%) are left out. The rule behind the calls is not given here. Many of the other results were omitted from the sample, so actives are more common in it than they were.
# Assay: qHTS Assay for Inhibitors of Hepatitis C Virus (HCV).
# Type: functional
# Settings: read-out: Potency
row,Structure (SMILES),AC50
1,C#CC(=O)N(c1cc(OC)ccc1OC)C(C(=O)NC1CCCC1)c1cccs1 (stereo unspecified),112 µM (active)
2,[N-]=[N+]=NC[C@H](Cc1ccccc1)N1CC[C@@H](OCc2ccccc2)CCC1=O,100 µM (active)
3,CO[C@H]1/C=C\O[C@@]2(C)Oc3c(C)c(O)c4c(O)c(c5c(c4c3C2=O)=NC2(CCN(CC(C)C)CC2)N=5)NC(=O)/C(C)=C\C=C/[C@H](C)[C@H](O)[C@@H](C)[C@@H](O)[C@@H](C)[C@H](OC(C)=O)[C@@H]1C,158 µM (active)
4,COc1ccc([C@@]23Oc4cc(OC)cc(OC)c4[C@]2(O)[C@H](O)[C@H](C(=O)N(C)C)[C@H]3c2ccccc2)cc1 [ROCAGLAMIDE],100 µM (active)
5,Cl.N[C@@H](CCC(=O)O)C(=O)O [GLUTAMIC ACID HYDROCHLORIDE],1.12 µM (active)
6,O=C(O)c1cc(O)c2c(c1)[C@@H]([C@H]1c3cc(C(=O)O)cc(O)c3C(=O)c3c(O[C@@H]4O[C@H](CO)[C@@H](O)[C@H](O)[C@H]4O)cccc31)c1cccc(OC3O[C@H](CO)[C@@H](O)[C@H](O)[C@H]3O)c1C2=O (stereo partly specified),79.4 µM (active)
